Here are results for 101 molecules from ChEMBL document CHEMBL3988442, “University of Dundee, Small-Polar-MMV Screening Library” (2021).

Structures are written as SMILES. In all, about 48,000 compounds went through this assay and about 13,000 (27%) showed an effect of 50% or more. The list shows a part of the results.

This assay deals with Wolbachia pipientis. The assay can be described thus: Anti-Wolbachia Cell-Based Screen. The assay is classed as functional. Further details: scale not given: in the data most compounds retested in dose-response had high values. The settings on record: 5 µM.
Turning to `CC(COc1ccccc1)NCc1nc(-c2cccnc2)no1` (stereo unspecified), the “Percent Effect” value is -6.485%.
As to `COc1ccc2[nH]c3c(c2c1)CN(c1cc(NCCO)nc(N)n1)CC3`, the “Percent Effect” value was 97.63%.
Regarding `CCc1nnsc1C(=O)NCC1CN(CC(C)C)CCO1` (stereo unspecified), the “Percent Effect” value is recorded as 19.89%.
Regarding `N#Cc1cn(C2CC2)c(=O)n(CC(O)c2ccccc2F)c1=O` (stereo unspecified), the “Percent Effect” value was -13.9%.
Then `COCCN1CCCC(C)(c2cc(O)[nH]n2)C1` (stereo unspecified), with 85%.
As to `O=C(NC[C@H]1OC[C@@H](NC2CCC(F)(F)CC2)[C@@H]1O)N1CCOCC1`, the “Percent Effect” value is -13.75%.
Turning to `CC(C)Nc1ncnc2c1CCN(c1cc(C(F)(F)F)ncn1)CC2`, the “Percent Effect” value was -0.2205%.
As for `COc1cccc(N2CCN(CC[C@H](O)c3ccccc3)CC2=O)c1`, the “Percent Effect” value is recorded as -29.06%.
As to `Cn1nc(COCC2CC2)c2c1CN(C(=O)c1ccno1)CC2.O=C(O)C(F)(F)F`, the “Percent Effect” value was found to be -4.068%.
On to `Cc1nnnn1-c1ccc(CC(=O)N2CCOCC(O)C2)cc1` (stereo unspecified), for which the “Percent Effect” value is on record as -21.98%.
The result for `CC(C)(C)NC(=O)NCc1cnn2ccccc12` reads -7.455%; that for `Cc1cn2c(n1)CCC(NC(=O)c1cncnc1C)C2` (stereo unspecified), 122.4%; that for `COC(=O)c1ccc(Cl)c(S(=O)(=O)Nc2ccc(F)c(C(N)=O)c2)c1`, -0.6488%.
The result for `Cc1ccc(-c2ccc(C(=O)NCCS(N)(=O)=O)c(F)c2)cc1` reads 17.06%.
Then `CCOC(=O)C1CCN(C(=O)c2cnn(-c3ccccc3F)c2N)CC1`, with 125.9%; and `COc1cc(C)c(C2CC(=O)NCc3nc4sccn4c32)cc1C` (stereo unspecified), with -46.51%.
As for `Cc1nnc(NC(=O)CN(C)C2CCCN(c3cccnn3)C2)s1` (stereo unspecified), the “Percent Effect” value is 131.3%.
With `O=C(NC[C@H]1OC[C@@H](NC2CCCC2)[C@@H]1O)C1CCCC1`, the “Percent Effect” value is given as 10.82%.
Then `C[C@@H]1CN(C(=O)CCCN2CCCC2)CC[C@@]1(O)C1CCOCC1`, with -4.515%.
With `CCn1cc2c(n1)CN(S(=O)(=O)Cc1ccccc1)CC2COC` (stereo unspecified), the “Percent Effect” value is reported as 10.82%.
The result for `Cc1noc(C[C@@H]2COC[C@H]3CN(S(=O)(=O)C4CC4)C[C@@H]23)n1` reads 6.683%.
As to `CCCc1cc(N2CCC(NCC3(O)CCN(C)CC3)CC2)nc(C)n1`, the “Percent Effect” value was -6.496%.
Turning to `O=C(C1CC1)N(CCc1ccccc1)C1CCOC1` (stereo unspecified), the “Percent Effect” value was determined as -3.562%.
For the molecule `O[C@H]1CCN(CCCOc2ccccc2F)C[C@@]12CCCO2`, the “Percent Effect” value turned out to be 90.29%.
On to `O=C(NCCCO)Nc1cccc(I)c1`, for which the “Percent Effect” value is 5.16%.
In the case of `Nc1cc(C(=O)N2CCOC(Cc3cccc(C(F)(F)F)c3)C2)ccn1` (stereo unspecified), the “Percent Effect” value is listed as -0.1683%.
Take `CN(Cc1ccco1)c1ccc(C(=O)NCCCc2ccccn2)cn1`: the “Percent Effect” value is given as -0.2765%.
Then `CCc1nc(CN2CCCN(c3cnc4ccccc4n3)CC2)no1`, with -8.028%; and `Cc1cccc(C(=O)Nc2ccc(OC3CCOCC3)c(C)c2)n1`, with 4.017%.
For `O=C1CC(N(C(=O)c2ccc(Oc3ccccc3)cc2)C2CC2)C(=O)N1` (stereo unspecified), the “Percent Effect” value is reported as -10.84%.
For `Cc1nc(COCC2CN(C(=O)N(C)C)Cc3nccn3C2)cs1.O=C(O)C(F)(F)F` (stereo unspecified), the “Percent Effect” value is 91.86%.
For `CC(NC(=O)Nc1cnn(CC(N)=O)c1)c1ccc(Cl)s1` (stereo unspecified), the “Percent Effect” value came out at 9.25%.
Take `N#Cc1ccccc1CN(CC(N)=O)C1CCCC1`: the “Percent Effect” value is -5.252%.
The result for `CCN1CCCC1CNCc1cc2cc(OC)c(OC)cc2[nH]c1=O` (stereo unspecified) reads 127.9%.
On to `CCc1sc(C(=O)Nc2cnn(CC(=O)NC3CC3)c2)cc1C`, for which the “Percent Effect” value is -4.419%.
The result for `COc1ccc(C2CC(=O)NCc3nc(N(C)C)sc32)c(O)c1` (stereo unspecified) reads -25.68%; that for `CC(C)(C)SCC(=O)NC(C)(C(N)=O)c1cccc(Cl)c1` (stereo unspecified), 113.7%; that for `CCn1ccnc1CN(C)Cc1nc(Cc2ccccc2Cl)no1`, -11.87%.
For the molecule `CCOc1cc(C(=O)N2CCCC(n3nc(C)nc3C)C2)ccn1` (stereo unspecified), the “Percent Effect” value worked out at 108.5%.
As to `C[C@@H]1CN(c2nc(N)nc3c2CCC3)C[C@]1(C)O`, the “Percent Effect” value was -4.313%.
Take `O=C1NCCCC1NC(=O)C1(c2cccc(Cl)c2)CCC1` (stereo unspecified): the “Percent Effect” value is reported as -14.19%.
`COCCN(C)C(=O)c1nc2c(s1)CCCN2S(C)(=O)=O`: the “Percent Effect” value is recorded as -10.12%.
Take `O=C(CCCc1ncc(-c2ccccc2)o1)N1CCN(CCO)CC1`: the “Percent Effect” value is on record as -1.483%.
The result for `CCc1ncc2c(n1)CN(Cc1nc3c(F)cccc3[nH]1)CC2` reads -2.409%; that for `CCNC(=O)[C@@H]1C[C@H](N)CN1Cc1ccc(-c2cc[nH]n2)o1`, 2.507%.
The result for `Cn1cc(C(=O)CC2CCCN2C(=O)c2cncc3ccccc23)cn1` (stereo unspecified) reads 0.2394%.
The result for `COc1ccc(C)cc1CNCc1ccc(-n2nc(C)cc2C)nc1` reads -14.66%; that for `COc1ccc(Cl)cc1NC(=O)CCNc1ccc(C#N)cn1`, -1.327%; that for `COc1cnc(N2CCCN(Cc3ccc(F)cc3)CC2)nc1`, 0.06599%.
Turning to `Cn1ccc(C(=O)NCc2ccccc2CN2CCCC2)cc1=O`, the “Percent Effect” value was 88.78%.
In the case of `CN(C)C1CCCN(C(=O)NCCC(C)(C)C)C1` (stereo unspecified), the “Percent Effect” value is reported as -10.25%.
The result for `COc1ccccc1-c1cc(C(=O)N(C)C)c2cnn(C)c2n1` reads 108%; that for `Cc1csc(CN2CC[C@H]3O[C@H](C(=O)Nc4cccnc4)CC[C@H]32)n1.O=C(O)C(F)(F)F.O=C(O)C(F)(F)F`, 273.2%.
Then `CCC(C)(CC(=O)OC)NCc1cc(C)on1` (stereo unspecified), with -8.886%; and `OC1(CN2CCCCC2)CCN(c2nccc(C(F)(F)F)n2)C1` (stereo unspecified), with 108.3%; and `CO[C@H]1C(=O)N(C)C2(CCNCC2)[C@@H]1C(=O)Nc1ccccc1`, with 91.16%.
Consider `CN(C)c1nc2c(c(N3CCC(O)CC3)n1)CN(CC1CCOC1)CC2` (stereo unspecified), for which the “Percent Effect” value was determined as 9.412%.
Consider `CN1CCOC(CNCc2nc(-c3cccnc3)no2)C1` (stereo unspecified), for which the “Percent Effect” value is recorded as 17.39%.
For `OCC1(O)CCN(c2ncccc2C(F)(F)F)CC1`, the “Percent Effect” value is recorded as 1.862%.
Then `Cc1cc(Cl)c(C)c(S(=O)(=O)N2CCN(Cc3ccccn3)CC2)c1Cl`, with 101.6%; and `CS(=O)(=O)NCc1cc(-c2cc(F)cc(F)c2)nc(N2CCOCC2)n1`, with 112.2%; and `Cn1nc(COc2cccnc2)c2c1CCN(c1ncccn1)C2`, with 87.22%.
On to `CC(C)c1nc(O)c2nnn(C[C@H]3CCCN(Cc4cccs4)C3)c2n1`, for which the “Percent Effect” value amounted to 127.4%.
With `Cc1nc2ccccc2nc1CN1CCCCC1Cn1cncn1` (stereo unspecified), the “Percent Effect” value is -2.917%.
As to `COc1cccc(CC(=O)N2CC[C@@H]3CN(C)S(=O)(=O)[C@@H]3CC2)c1`, the “Percent Effect” value was found to be 102.6%.
On to `O=C(C1CC1)N1CC2(CCNCC2)c2cc(F)ccc21.O=C(O)C(F)(F)F`, for which the “Percent Effect” value is -3.609%.
Then `Cn1cc(S(=O)(=O)NC(=O)C2(c3ccccc3)CCC2)cn1`, with -6.386%; and `CN(C)C(=O)CCC[S+]([O-])Cc1cc(Cl)ccc1Cl` (stereo unspecified), with 0.1259%; and `CN(Cc1cccc(Cl)c1)Cc1nnsc1Cl`, with -20.09%.
`Cc1ccc(NC(=O)c2nc3c(s2)CCCN3C(=O)C2CC2)cn1.O=C(O)C(F)(F)F`: the “Percent Effect” value is 7.338%.
Then `CC(C)CC(=O)N1CCCC2(CC(C(=O)Nc3ccccc3)=NO2)C1` (stereo unspecified), with 115.3%.
Then `COCCn1/c(=N/C(=O)C(C)C)sc2cc(Cl)ccc21`, with 4.263%.
On to `c1ccc(-c2nc(CN3CCCC3Cn3cncn3)cs2)cc1` (stereo unspecified), for which the “Percent Effect” value is given as -3.695%.
As to `CCNc1cc2c(nn1)CCN(C(=O)C1Cc3ccccc3O1)C2` (stereo unspecified), the “Percent Effect” value is listed as -6.016%.
Take `COc1cc(N2CCC(c3nccn3Cc3ccccn3)CC2)ncn1`: the “Percent Effect” value is listed as 2.703%.
Consider `O=C(Nc1ccnc(OC2CCOC2)c1)c1cccs1` (stereo unspecified), for which the “Percent Effect” value turned out to be -9.418%.
Regarding `c1coc(-c2nnc(CN3CCCC3Cn3cncn3)o2)c1` (stereo unspecified), the “Percent Effect” value came out at 82.67%.
With `Cl.N#Cc1ccc(NC(=O)C2CSCN2)cc1` (stereo unspecified), the “Percent Effect” value is 137.5%.
For `Cn1nc(CN2CCCC2)c2c1CN(CC1CC1)CC2.O=C(O)C(F)(F)F.O=C(O)C(F)(F)F`, the “Percent Effect” value stood at 104.5%.
On to `COc1cccc(OC2CN(C(=O)CCn3cnc4ccccc43)C2)c1`, for which the “Percent Effect” value was -24.05%.
Consider `Cn1ccc2c(C(=O)N3CCC4(CCOC4)C3)cccc21` (stereo unspecified), for which the “Percent Effect” value is recorded as -11.85%.
Then `Cn1ccnc1CN1CCCC(Cc2ccccn2)C1` (stereo unspecified), with -12.05%; and `COc1ccc(CNC(=O)NCc2ccc(C(N)=O)cc2)cn1`, with 4.713%.
As for `CCOCCCC(=O)N1CCN(c2cccc(OC)c2)C(C)C1` (stereo unspecified), the “Percent Effect” value is on record as 5.389%.
Take `CC(C)NC(=O)[C@H]1C[C@@H]2[C@@H](C1)OCCN2Cc1ccsc1.O=C(O)C(F)(F)F`: the “Percent Effect” value came to 9.511%.
As to `CC(C)NC(=O)CC1COC2(CCN(Cc3ccsc3)CC2)C1.O=C(O)C(F)(F)F` (stereo unspecified), the “Percent Effect” value was determined as 89.57%.
Then `Cn1ccnc1CN1CCC2(CC1)CN(c1ccccc1)C(=O)CO2.O=C(O)C(F)(F)F`, with -5.115%; and `COC1COC2(CCN(Cc3ccccc3Cl)CC2)C1.O=C(O)C(F)(F)F` (stereo unspecified), with -10.24%; and `CN1CCN(C2CCN(Cc3ccc(Cl)cc3)CC2)C1=O`, with -21.74%.
The result for `COc1ccsc1C(=O)NC1CCN(c2cccc(F)c2)CC1` reads 98.27%.
`O=S(=O)(c1ccccc1Cl)N1CCc2nc(C3CCNCC3)ncc2C1`: the “Percent Effect” value was -5.628%.
Take `CNC(=O)c1ncn2c1CN(CCC(C)C)S(=O)(=O)c1ccccc1-2`: the “Percent Effect” value is given as 5.918%.
For `COc1ccc(S(=O)(=O)NCC(c2cccn2C)N(C)C)cc1F` (stereo unspecified), the “Percent Effect” value is on record as 1.104%.
The result for `CCOCC1COCCC12CCN(C(=O)CC1=CCCCC1)CC2` (stereo unspecified) reads -10.97%; that for `Cc1cccc(CNc2cc(C3CCCNC3)ccn2)n1.Cl` (stereo unspecified), 115.3%; that for `O=C(COc1ccccc1)NS(=O)(=O)Cc1ccccc1`, 9%.
The result for `CCN1CCN(C(=O)c2cnc3c(cnn3C3CCCC3)c2)CC1` reads 83.11%; that for `O=C(O)C(F)(F)F.O=S(=O)(C1CC1)N1CCc2ncnc(-c3ccncc3)c2CC1`, -12.42%.
As for `CCN(CC(=O)NC)S(=O)(=O)N1CCCCC1`, the “Percent Effect” value is 6.131%.
On to `CC(CCN1CCC(n2cc(CCO)nn2)CC1)c1ccccc1` (stereo unspecified), for which the “Percent Effect” value is listed as 92.59%.
Take `CN(C)c1ncnc2c1CCN(C(=O)c1sccc1S(N)(=O)=O)C2`: the “Percent Effect” value worked out at -19.94%.
